These results are taken from PubChem BioAssay.

A number with no mark means an inactive call. The source made the active and inactive calls.

The assay can be described thus: plasmodial surface anion channel blockers, osmotic lysis – cell-based, P. falciparum Indochina, OD700, 2 h, primary screen (AID 1155).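 Further: lysis reports solute entry through the parasite surface anion channel PSAC.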 The conditions noted are these: P. falciparum Indochina infected erythrocytes, higher = more signal, called active from +8 up or from −8 down.
Consider `COC(=O)C(CC#Cc1ccc2c(c1)[C@]1(C(=O)N2)[C@H](C(=O)NC[C@H](O)c2ccccc2)[C@H]2C(=O)O[C@H](c3ccccc3)[C@H](c3ccccc3)N2[C@@H]1c1ccccc1OCCO)C(=O)OC`, for which the z-score was 0.574. As to `CN(C)CCCNC(=O)[C@@]1(Cc2ccccc2I)c2ccccc2C(=O)N(C2CCCCC2)[C@H]1c1ccc(CO)cc1`, the z-score was -0.0009.

As for `CN1C(=O)C2C=CC(C(O)c3ccc(-c4ccccc4)s3)N(NC(=O)OC(C)(C)C)C2C1=O` (stereo not given), the z-score was 0.524. For `CCCNC(=O)[C@@]1(Sc2ccc(C)cc2)CC(=O)N(Cc2ccccc2Cl)[C@@H]1c1ccc(CO)cc1I`, the z-score is 0.773. As to `CN(C)c1ccc(C(O)C2C=CC3C(=O)N(Cc4ccccc4)C(=O)C3N2n2cnnc2)cc1` (stereo not given), the z-score is -0.318.

As to `C[C@@H]1ON(c2ccccc2)[C@H](c2ccccc2)[C@H]1C(=O)O`, the z-score was -0.299. For the molecule `O=C1[C@H]2C=C(I)[C@H](C[C@@H]2c2ccccc2)[C@@]12CO2`, the z-score was 0.0069. As for `C=CCC(OC(C)=O)[C@@H]1[C@@H](N(Cc2ccc(-c3cccc(C(F)(F)F)c3)o2)C(=O)c2ccc(-c3ccccc3)cc2)c2cc(OCCCO)ccc2N1C(=O)c1ccc2ccccc2c1` (stereo not given in full), the figure is -0.125. Take `O=C(NCc1ccc(F)cc1)[C@H]1C[C@H]2C(=O)N3CCC[C@H]3C(=O)N2[C@H]1c1ccc(O)cc1`: the z-score is -0.989. Take `N#Cc1ccc(NN2C(C(O)C3CC=CCC3)C=CC3C(=O)N(c4ccccc4)C(=O)C32)cc1` (stereo not given): the z-score was 3.34. With `CCCNC(=O)[C@@]1(c2ccc([N+](=O)[O-])cc2)CC(=O)N(C(C)C)[C@@H]1c1ccc(CO)cc1`, the z-score is -0.366. As for `CC(C)N1C(=O)C[C@@](C(=O)NCCN2CCOCC2)(c2ccc([N+](=O)[O-])cc2)[C@H]1c1ccc(CO)cc1`, the figure is -0.0494. Turning to `C[N+](C)(C)CCCC[C@@H]1NC(=O)[C@H]2C[C@@H](C(=O)NCCCCCNC(=O)CS)[C@@H](c3cccc(OCCO)c3)N2C1=O`, the z-score is -0.0251. With `[N-]=[N+]=Nc1ccccc1[C@@H]1OC(c2ccc(OCCCO)cc2)=N[C@]1(Cc1ccccc1)C(=O)NCCN1CCOCC1`, the z-score is 26.5 (active). Regarding `CCOC(=O)C[C@H]1[C@H](OC(=O)c2ccccc2-c2ccccc2)[C@@H](NC(=O)C2CCCCC2)c2cc(OCCCO)ccc2N1C(=O)c1ccc2ccccc2n1`, the z-score was 0.192. `NC(=O)N1C(=O)C2C(C1=O)C1C=C(CCCO)C2C(c2ccc(CN3CCCC3)cc2)N1Cc1sc2ccccc2c1Cl` (stereo not given): the z-score was 0.894. `CC(C)(C)N1CC=CC23O[C@@H]4/C=C\CCCOC(=O)C4[C@H]2C(=O)N(CCCO)[C@@H]3C1=O` (stereo not given in full): the z-score is 0.223.

As to `CC(C)N1C(=O)c2ccccc2[C@](C)(C(=O)NCC(F)(F)F)[C@@H]1c1ccc(CO)cc1`, the z-score is -0.0162. In the case of `COc1ccc(C#Cc2ccc3c(c2)[C@]2(C(=O)N3)[C@H](C(=O)O)[C@H]3C(=O)O[C@H](c4ccccc4)[C@H](c4ccccc4)N3[C@@H]2c2ccccc2OCCO)cc1`, the z-score is -0.566.

Regarding `CCCCCC1=C2CNC(Cc3ccccc3)(C(=O)OC)C=C2C(C)C1=O` (stereo not given), the z-score is -0.21. Take `CCCCCCc1nc(-c2ccc(-c3ccc(Cl)c(Cl)c3)o2)cc2c1[Si](C(C)C)(C(C)C)OC2`: the z-score was 0.259. As to `COC(=O)[C@H](Cc1ccccc1)N1CC2=CCCC=C[C@@H]2[C@H]1[C@H](O)Cc1ccccc1`, the z-score was 0.492. Turning to `COC(=O)[C@@]1(Cc2ccc(F)cc2)[C@H]2c3cc(C(=O)N4CCCC4)n(CCc4ccccn4)c3C[C@H]2CN1C(=O)c1ccccc1`, the z-score is 0.408. On to `O=C1N(CCS(=O)(=O)c2ccccc2)c2ccccc2C[C@]12N=C(c1ccc(OCCCO)cc1)O[C@@H]2c1ccccc1`, for which the z-score was 18.6 (active). `C=CCN1C(=O)[C@]2(O[C@H](CCn3cc([C@H](O)c4ccccc4)nn3)[C@@H]([Si](C)(C)c3ccc(OC)cc3)[C@@H]2C)c2cc(NC(=O)c3ccc(OC)cc3)ccc21`: the z-score is 2.21. As for `C=C(COC)C(=O)CC[C@@H](OC(C)=O)c1ccccc1OCCO`, the figure is -0.91. Consider `COC(=O)[C@@]1(Cc2ccc(F)cc2)[C@H]2c3cc(C(=O)N4CCCC4)n(Cc4ccccn4)c3C[C@H]2CN1C(=O)c1ccccc1`, for which the z-score was 0.404. As for `C=CCOC(=O)[C@@H]1[C@H]2C(=O)O[C@H](c3ccccc3)[C@H](c3ccccc3)N2[C@H](c2ccc(OCCOC(=O)[C@H]3C[C@H]4C(=O)NCC(=O)N4[C@H]3c3cccc(OCCO)c3)cc2)[C@@]12C(=O)Nc1ccc(I)cc12`, the figure is 1.56; as for `COC(=O)C[C@H]1O[C@@]2(C[C@@H]1[Si](C)(C)C)C(=O)N(C)c1ccccc12`, -0.694; as for `CN(C)CCCC[C@@H]1NC(=O)[C@@H]2C[C@H](C(=O)NCCCCCCNC(=O)CS)[C@H](c3ccc(O)cc3)N2C1=O`, 0.284.

For `CCOC(=O)C1=CC[C@@H](c2ccc(OC)cc2)N(S(=O)(=O)c2ccc(C)cc2)[C@H]1CC`, the z-score was -0.258. As for `C=C(CCCC)/C(=C/C[C@H](OC(=O)c1ccncc1)c1ccc(OCCO)cc1)c1cnc2ccccc2c1`, the z-score is 11.9 (active). Regarding `COC(=O)[C@@]1(Cc2ccc(F)cc2)[C@H]2c3cc(C(=O)N4CCCC4)n(Cc4cc(F)cc5c4OCOC5)c3C[C@H]2CN1C(=O)c1ccccc1`, the z-score is 0.273. Turning to `C=C(CCCC)C(=O)CC[C@H](OC(=O)c1ccccc1-c1ccccc1C(=O)O)c1ccc(OCCO)cc1`, the z-score is 1.38.

On to `C[N+](C)(C)CCCCNC(=O)[C@H]1C[C@H]2C(=O)N[C@@H](Cc3ccccc3)C(=O)N2[C@H]1c1cccc(OCCO)c1`, for which the z-score is 0.772.
